Laboratory results from PubChem BioAssay (NCI).
This is part of a sample that, as a whole, favours compounds with a hit. Of some 83,000 tested, about 20% had one in any assay.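 Testing used 96-well plates and a 48-hour single-concentration exposure. Example: -40 means 40% of the starting cells died.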 Active and inactive are the calls of the source. Rule for the calls: active = growth percent below 10; inactive = the rest.

System: HL-60(TB) leukemia
Assay: NCI-60 one-dose screen, 48 h (100 = growth as untreated, 0 = no growth, -100 = all killed)
Settings: 10 µM unless noted

SMILES | growth
c1ccc(-c2nn(-c3ccccc3)[n+](-c3ccccc3-c3ccccc3)n2)cc1 | -31.4% (active)
Cc1ccccc1[P+](Cc1ccccc1)(c1ccccc1)c1ccccc1 | -26.9% (active)
CC(C)C1=C[C@@]23CC[C@H]4[C@](C)(COCCC#N)CCC[C@]4(C)[C@H]2C[C@@H]1[C@@H]1[C@H]3[C@@H](OCCC#N)CC[C@@H]1OCCC#N | -42.7% (active)
